# Results from PMC7862700, “An all-to-all approach to the identification of sequence-specific readers for epigenetic DNA modifications on cytosine”.
# How the values were obtained:
# Assay in all cases: DAPPL (digital affinity profiling via proximity ligation, sequencing); 10 mM Tris-HCl pH 7.5, 50 mM NaCl, 1 mM DTT, 4% glycerol, room temperature, 30 min; GST-TFs on glutathione beads, 16-mer random dsDNA library, 0.1% formaldehyde crosslink after washing; high values mean tight binding
# FEV = target: T1, FEV (Homo sapiens, UniProt Q99581 1-238); details: protein: recombinant; tags: N-terminal GST; dsDNA, one strand shown
# T1 sequence: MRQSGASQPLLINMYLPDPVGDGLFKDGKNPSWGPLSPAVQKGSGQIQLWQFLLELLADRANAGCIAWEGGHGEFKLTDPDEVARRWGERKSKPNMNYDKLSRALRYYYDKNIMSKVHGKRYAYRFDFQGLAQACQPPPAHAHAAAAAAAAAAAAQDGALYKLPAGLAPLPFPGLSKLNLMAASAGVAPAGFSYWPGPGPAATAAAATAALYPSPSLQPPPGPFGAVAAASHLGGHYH
# Summary of the method: (§1)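 Each value of binding signal is a hexamer's read frequency for a factor divided by the same hexamer's frequency in the tag-only sample. Barcoded, bead-captured GST fusions of human transcription factors made in yeast were pooled with that sample and incubated with 200 nmole of a random double-stranded 16-mer DNA library in Tris/NaCl/DTT/glycerol buffer at room temperature for 30 min. Washing, 0.1% formaldehyde crosslinking, proximity ligation, PCR and Illumina NextSeq500 sequencing followed.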
# ETV5 = ETV5 (Homo sapiens, UniProt P41161 1-510); details: protein: recombinant; tags: N-terminal GST; dsDNA, one strand shown
# Chain of ETV5 (P41161 whole entry): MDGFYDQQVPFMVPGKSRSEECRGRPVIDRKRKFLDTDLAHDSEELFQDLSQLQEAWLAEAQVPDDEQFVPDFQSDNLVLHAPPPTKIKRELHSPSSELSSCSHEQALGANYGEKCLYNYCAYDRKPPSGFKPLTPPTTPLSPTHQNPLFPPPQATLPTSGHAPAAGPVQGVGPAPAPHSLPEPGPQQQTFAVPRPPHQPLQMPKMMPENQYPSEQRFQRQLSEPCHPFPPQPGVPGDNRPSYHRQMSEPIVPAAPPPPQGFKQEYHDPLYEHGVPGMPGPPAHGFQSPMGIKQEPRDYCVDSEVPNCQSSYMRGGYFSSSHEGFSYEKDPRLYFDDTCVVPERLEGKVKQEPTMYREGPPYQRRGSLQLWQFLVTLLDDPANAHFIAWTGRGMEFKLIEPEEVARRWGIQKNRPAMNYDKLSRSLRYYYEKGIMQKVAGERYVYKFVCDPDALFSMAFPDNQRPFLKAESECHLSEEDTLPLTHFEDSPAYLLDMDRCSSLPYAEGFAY
# Summary of the method: as §1
# HSF1 = HSF1 (Homo sapiens, UniProt Q00613 1-529); details: protein: recombinant; tags: N-terminal GST; chain copies: 3; dsDNA, one strand shown
# Chain of HSF1 (Q00613 whole entry): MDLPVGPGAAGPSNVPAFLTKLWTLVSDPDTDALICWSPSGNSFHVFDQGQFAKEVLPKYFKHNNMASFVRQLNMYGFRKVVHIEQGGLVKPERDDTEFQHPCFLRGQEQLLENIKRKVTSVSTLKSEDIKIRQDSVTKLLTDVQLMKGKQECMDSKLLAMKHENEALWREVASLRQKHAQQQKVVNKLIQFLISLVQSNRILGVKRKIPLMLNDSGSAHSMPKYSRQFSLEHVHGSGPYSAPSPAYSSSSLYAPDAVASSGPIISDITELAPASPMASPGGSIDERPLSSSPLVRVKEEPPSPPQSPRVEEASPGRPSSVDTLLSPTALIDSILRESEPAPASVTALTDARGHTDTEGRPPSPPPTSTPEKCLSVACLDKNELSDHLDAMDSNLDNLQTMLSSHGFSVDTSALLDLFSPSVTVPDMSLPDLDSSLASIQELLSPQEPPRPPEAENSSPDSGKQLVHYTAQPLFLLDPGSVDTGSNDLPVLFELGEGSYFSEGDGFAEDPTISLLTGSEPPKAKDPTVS
# Summary of the method: as §1
# SPIC = target: T2, SPIC (Homo sapiens, UniProt Q8N5J4 1-248); details: protein: recombinant; tags: N-terminal GST; dsDNA, one strand shown
# T2 sequence: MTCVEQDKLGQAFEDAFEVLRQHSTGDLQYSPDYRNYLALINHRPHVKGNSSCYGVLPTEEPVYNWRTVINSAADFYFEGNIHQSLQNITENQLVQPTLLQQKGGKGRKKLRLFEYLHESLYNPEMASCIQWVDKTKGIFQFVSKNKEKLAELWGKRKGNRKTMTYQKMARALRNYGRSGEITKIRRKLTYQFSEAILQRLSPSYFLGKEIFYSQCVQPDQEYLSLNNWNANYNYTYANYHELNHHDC
# Summary of the method: as §1
# ELF4 = ELF4 (Homo sapiens, UniProt Q99607 1-663); details: protein: recombinant; tags: N-terminal GST; dsDNA, one strand shown
# Chain of ELF4 (Q99607 whole entry): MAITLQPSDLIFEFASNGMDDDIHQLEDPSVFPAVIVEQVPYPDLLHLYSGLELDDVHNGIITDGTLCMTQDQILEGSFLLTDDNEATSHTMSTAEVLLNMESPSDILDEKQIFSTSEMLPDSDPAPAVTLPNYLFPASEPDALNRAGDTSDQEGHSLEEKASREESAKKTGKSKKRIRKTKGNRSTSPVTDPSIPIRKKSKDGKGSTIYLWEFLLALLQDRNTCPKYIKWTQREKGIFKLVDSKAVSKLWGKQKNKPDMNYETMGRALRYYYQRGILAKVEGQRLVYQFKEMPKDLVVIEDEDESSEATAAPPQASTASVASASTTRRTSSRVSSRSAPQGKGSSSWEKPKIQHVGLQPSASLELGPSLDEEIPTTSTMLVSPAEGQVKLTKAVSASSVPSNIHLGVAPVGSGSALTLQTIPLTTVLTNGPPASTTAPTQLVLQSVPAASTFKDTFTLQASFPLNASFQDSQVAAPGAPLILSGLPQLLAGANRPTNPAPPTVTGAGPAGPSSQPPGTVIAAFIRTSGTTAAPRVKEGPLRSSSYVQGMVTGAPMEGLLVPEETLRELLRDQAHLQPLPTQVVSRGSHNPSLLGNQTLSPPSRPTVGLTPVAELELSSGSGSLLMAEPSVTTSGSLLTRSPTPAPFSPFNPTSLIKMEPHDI
# Summary of the method: as §1
# ELK4 = target: T3, ELK4 (Homo sapiens, UniProt P28324-2 1-405); details: protein: recombinant; tags: N-terminal GST; dsDNA, one strand shown
# T3 sequence: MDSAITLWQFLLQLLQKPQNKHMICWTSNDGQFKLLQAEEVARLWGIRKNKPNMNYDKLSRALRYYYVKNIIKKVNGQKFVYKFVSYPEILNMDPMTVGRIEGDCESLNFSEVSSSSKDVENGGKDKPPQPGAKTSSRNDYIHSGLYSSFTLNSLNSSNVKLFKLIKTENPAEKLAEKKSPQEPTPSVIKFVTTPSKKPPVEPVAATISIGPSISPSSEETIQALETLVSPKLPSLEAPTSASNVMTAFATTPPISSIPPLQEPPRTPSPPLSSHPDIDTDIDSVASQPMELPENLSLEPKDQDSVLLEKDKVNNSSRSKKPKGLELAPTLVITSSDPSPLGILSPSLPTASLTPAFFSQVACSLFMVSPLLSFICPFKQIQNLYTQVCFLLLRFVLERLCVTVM
# Summary of the method: as §1
# ETV2 = target: T4, ETV2 (Homo sapiens, UniProt O00321 1-342); details: protein: recombinant; tags: N-terminal GST; dsDNA, one strand shown
# T4 sequence: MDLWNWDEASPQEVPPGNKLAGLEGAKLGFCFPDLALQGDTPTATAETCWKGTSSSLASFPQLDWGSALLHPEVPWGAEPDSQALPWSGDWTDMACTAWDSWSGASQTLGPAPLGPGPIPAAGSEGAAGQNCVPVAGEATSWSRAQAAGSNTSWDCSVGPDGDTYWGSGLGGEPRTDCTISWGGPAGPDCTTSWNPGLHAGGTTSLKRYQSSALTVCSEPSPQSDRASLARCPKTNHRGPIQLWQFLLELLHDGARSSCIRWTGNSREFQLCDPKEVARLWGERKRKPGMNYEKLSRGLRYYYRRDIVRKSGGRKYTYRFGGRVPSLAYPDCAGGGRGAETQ
# Summary of the method: as §1
# ELF3 = target: T5, ELF3 (Homo sapiens, UniProt P78545 1-371); details: protein: recombinant; tags: N-terminal GST; dsDNA, one strand shown
# T5 sequence: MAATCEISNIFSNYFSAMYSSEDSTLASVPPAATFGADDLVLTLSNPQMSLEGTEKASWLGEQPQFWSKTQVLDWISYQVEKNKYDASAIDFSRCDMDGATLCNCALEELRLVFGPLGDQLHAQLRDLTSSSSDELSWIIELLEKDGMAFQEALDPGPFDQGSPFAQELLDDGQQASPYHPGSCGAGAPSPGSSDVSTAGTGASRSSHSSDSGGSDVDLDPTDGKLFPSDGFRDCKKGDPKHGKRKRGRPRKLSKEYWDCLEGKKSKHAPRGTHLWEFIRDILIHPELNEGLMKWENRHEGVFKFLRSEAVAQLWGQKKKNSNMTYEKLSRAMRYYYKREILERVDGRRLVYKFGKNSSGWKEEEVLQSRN
# Summary of the method: as §1
# CRX = CRX (Homo sapiens, UniProt O43186 1-299); details: protein: recombinant; tags: N-terminal GST; dsDNA, one strand shown
# Chain of CRX (O43186 whole entry): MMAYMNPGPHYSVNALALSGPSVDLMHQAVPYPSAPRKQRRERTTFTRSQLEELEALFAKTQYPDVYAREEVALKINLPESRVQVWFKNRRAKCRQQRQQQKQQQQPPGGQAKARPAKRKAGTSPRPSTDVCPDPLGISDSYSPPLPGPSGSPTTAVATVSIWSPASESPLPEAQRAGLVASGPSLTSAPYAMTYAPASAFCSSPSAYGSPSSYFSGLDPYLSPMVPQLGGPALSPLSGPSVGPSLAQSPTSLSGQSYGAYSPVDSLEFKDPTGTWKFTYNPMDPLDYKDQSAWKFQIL
# Summary of the method: as §1
# ETV1 = ETV1 (Homo sapiens, UniProt P50549 1-477); details: protein: recombinant; tags: N-terminal GST; dsDNA, one strand shown
# Chain of ETV1 (P50549 whole entry): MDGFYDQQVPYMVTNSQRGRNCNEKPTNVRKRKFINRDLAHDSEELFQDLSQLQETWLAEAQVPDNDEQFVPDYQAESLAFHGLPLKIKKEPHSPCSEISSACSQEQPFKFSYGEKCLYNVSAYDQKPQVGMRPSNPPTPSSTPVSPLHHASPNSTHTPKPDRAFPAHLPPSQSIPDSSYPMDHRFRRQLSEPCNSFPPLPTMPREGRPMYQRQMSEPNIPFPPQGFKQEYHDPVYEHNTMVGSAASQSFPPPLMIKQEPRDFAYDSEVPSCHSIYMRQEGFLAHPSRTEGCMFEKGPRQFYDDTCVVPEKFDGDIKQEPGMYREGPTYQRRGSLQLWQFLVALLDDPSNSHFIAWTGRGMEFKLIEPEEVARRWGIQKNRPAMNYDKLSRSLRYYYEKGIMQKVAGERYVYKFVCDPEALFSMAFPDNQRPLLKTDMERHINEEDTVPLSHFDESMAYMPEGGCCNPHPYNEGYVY
# Summary of the method: as §1
# ERF = target: T6, ERF (Homo sapiens, UniProt P50548 1-548); details: protein: recombinant; tags: N-terminal GST; dsDNA, one strand shown
# T6 sequence: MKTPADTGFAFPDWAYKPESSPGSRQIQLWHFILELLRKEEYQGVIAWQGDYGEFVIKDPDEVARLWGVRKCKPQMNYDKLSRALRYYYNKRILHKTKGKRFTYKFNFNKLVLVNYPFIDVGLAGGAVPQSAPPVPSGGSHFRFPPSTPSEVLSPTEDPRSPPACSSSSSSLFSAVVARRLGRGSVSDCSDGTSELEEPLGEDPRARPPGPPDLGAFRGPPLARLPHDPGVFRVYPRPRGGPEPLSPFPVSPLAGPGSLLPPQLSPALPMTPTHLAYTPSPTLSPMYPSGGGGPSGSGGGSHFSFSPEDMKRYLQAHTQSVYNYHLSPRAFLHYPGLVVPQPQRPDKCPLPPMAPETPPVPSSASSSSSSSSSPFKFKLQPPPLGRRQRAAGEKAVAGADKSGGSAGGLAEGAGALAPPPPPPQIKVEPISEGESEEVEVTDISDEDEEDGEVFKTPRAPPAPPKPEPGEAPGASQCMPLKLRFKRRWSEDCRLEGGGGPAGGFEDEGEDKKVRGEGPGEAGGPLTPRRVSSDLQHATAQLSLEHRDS
# Summary of the method: as §1
# ETV3L = target: T7, ETV3L (Homo sapiens, UniProt Q6ZN32 1-361); details: protein: recombinant; tags: N-terminal GST; dsDNA, one strand shown
# T7 sequence: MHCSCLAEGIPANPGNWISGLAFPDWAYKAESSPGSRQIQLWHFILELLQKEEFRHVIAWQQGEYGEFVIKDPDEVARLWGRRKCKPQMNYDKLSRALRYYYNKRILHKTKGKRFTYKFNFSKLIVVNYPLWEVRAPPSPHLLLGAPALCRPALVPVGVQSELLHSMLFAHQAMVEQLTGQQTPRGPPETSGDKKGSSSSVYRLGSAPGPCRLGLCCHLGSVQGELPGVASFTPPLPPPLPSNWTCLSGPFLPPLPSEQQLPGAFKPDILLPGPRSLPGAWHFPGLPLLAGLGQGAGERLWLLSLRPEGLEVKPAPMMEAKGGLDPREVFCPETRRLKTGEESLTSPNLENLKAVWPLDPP
# Summary of the method: as §1
# ETS2 = target: T8, ETS2 (Homo sapiens, UniProt P15036 1-469); details: protein: recombinant; tags: N-terminal GST; dsDNA, one strand shown
# T8 sequence: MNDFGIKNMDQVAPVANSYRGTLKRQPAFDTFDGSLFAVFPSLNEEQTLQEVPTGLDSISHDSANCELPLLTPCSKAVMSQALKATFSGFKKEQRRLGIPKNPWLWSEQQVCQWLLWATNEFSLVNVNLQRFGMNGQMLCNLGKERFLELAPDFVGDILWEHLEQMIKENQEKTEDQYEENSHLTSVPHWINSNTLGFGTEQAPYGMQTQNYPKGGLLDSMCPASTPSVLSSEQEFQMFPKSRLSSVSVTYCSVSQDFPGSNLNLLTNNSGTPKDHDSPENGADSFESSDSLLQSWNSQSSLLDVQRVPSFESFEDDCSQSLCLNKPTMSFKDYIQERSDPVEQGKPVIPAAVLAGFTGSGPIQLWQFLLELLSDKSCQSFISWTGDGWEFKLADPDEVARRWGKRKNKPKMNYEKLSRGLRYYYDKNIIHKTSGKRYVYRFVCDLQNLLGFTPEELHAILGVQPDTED
# Summary of the method: as §1
# SPDEF = target: T9, SPDEF (Homo sapiens, UniProt O95238 1-335); details: protein: recombinant; tags: N-terminal GST; dsDNA, one strand shown
# T9 sequence: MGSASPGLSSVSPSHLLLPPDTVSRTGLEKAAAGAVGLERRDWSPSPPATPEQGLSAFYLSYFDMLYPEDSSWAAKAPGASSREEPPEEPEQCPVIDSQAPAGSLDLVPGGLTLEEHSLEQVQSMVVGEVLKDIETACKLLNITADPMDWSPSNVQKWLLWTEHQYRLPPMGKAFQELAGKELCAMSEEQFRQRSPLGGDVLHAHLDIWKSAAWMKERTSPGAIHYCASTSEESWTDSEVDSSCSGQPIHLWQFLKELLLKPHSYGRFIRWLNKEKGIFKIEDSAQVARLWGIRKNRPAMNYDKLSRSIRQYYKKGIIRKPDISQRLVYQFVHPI
# Summary of the method: as §1
# ETV7 = target: T10, ETV7 (Homo sapiens, UniProt Q9Y603 1-341); details: protein: recombinant; tags: N-terminal GST; dsDNA, one strand shown
# T10 sequence: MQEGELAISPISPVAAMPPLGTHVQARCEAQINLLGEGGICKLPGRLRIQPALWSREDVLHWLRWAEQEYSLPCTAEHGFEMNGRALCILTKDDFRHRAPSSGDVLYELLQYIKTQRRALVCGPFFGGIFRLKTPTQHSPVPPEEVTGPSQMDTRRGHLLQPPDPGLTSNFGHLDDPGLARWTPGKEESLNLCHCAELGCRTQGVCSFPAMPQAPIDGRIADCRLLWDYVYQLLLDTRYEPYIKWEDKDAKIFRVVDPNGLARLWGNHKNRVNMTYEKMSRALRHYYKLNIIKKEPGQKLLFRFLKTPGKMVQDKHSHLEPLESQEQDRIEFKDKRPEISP
# Summary of the method: as §1
# ELF5 = target: T11, ELF5 (Homo sapiens, UniProt Q9UKW6-2 1-255); details: protein: recombinant; tags: N-terminal GST; dsDNA, one strand shown
# T11 sequence: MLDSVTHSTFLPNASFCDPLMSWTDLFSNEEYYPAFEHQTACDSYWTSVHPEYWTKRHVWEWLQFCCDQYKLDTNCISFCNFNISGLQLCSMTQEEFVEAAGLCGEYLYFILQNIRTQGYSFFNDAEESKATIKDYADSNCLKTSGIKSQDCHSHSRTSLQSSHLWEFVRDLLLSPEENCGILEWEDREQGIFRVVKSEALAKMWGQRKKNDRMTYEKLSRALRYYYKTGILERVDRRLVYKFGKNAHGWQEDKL
# Summary of the method: as §1
# ETV3 = target: T12, ETV3 (Homo sapiens, UniProt P41162-2 1-143); details: protein: recombinant; tags: N-terminal GST; dsDNA, one strand shown
# T12 sequence: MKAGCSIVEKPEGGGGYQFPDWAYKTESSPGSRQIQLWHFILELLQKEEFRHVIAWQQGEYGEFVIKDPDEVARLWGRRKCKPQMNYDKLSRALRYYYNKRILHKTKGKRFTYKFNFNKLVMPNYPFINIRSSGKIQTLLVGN
# Summary of the method: as §1
# ETV6 = ETV6 (Homo sapiens, UniProt P41212 1-452); details: protein: recombinant; tags: N-terminal GST; dsDNA, one strand shown
# Chain of ETV6 (P41212 whole entry): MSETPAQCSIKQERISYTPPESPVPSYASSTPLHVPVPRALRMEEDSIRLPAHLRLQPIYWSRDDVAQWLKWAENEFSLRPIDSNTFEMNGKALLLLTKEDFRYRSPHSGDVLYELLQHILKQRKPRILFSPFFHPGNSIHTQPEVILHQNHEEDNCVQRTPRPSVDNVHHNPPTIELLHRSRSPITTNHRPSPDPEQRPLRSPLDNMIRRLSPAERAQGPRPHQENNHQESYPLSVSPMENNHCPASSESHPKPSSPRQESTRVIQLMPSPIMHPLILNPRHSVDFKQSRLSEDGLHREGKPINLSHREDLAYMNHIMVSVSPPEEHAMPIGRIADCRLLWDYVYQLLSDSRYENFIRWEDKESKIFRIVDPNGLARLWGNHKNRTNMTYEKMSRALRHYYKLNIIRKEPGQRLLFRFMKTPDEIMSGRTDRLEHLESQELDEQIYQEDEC
# Summary of the method: as §1
sequence,measurement,setting,value
TGTAAA,binding signal,FEV,"1.08 fold enrichment (6-mer frequency, TF over GST control)"
same,binding signal,ETV5,"1.16 fold enrichment (6-mer frequency, TF over GST control)"
same,binding signal,HSF1,"1.2 fold enrichment (6-mer frequency, TF over GST control)"
same,binding signal,SPIC,"1.24 fold enrichment (6-mer frequency, TF over GST control)"
same,binding signal,ELF4,"1.13 fold enrichment (6-mer frequency, TF over GST control)"
same,binding signal,ELK4,"1.1 fold enrichment (6-mer frequency, TF over GST control)"
same,binding signal,ETV2,"1.16 fold enrichment (6-mer frequency, TF over GST control)"
same,binding signal,ELF3,"1.23 fold enrichment (6-mer frequency, TF over GST control)"
same,binding signal,CRX,"1.2 fold enrichment (6-mer frequency, TF over GST control)"
same,binding signal,ETV1,"1.14 fold enrichment (6-mer frequency, TF over GST control)"
same,binding signal,ERF,"1.23 fold enrichment (6-mer frequency, TF over GST control)"
same,binding signal,ETV3L,"1.22 fold enrichment (6-mer frequency, TF over GST control)"
same,binding signal,ETS2,"1.24 fold enrichment (6-mer frequency, TF over GST control)"
same,binding signal,SPDEF,"1.16 fold enrichment (6-mer frequency, TF over GST control)"
same,binding signal,ETV7,"1.13 fold enrichment (6-mer frequency, TF over GST control)"
same,binding signal,ELF5,"1.1 fold enrichment (6-mer frequency, TF over GST control)"
same,binding signal,ETV3,"1.2 fold enrichment (6-mer frequency, TF over GST control)"
same,binding signal,ETV6,"1.03 fold enrichment (6-mer frequency, TF over GST control)"
